Data from PubChem BioAssay (NCATS).
Inconclusive results are not listed. Calls of active or inactive are those of the source. Calls follow the shape of the dose curve; as a rule, active = well fitted inhibition curve with a large enough effect; inconclusive = small, poorly fitted or top-dose-only effect; inactive = no such curve, though single readings can be large or run the other way.

assay: qHTS assay for measurement of the activity of small molecule inhibitors on Zika virus induced Caspase-3 activity in human iPSC derived neural progenitor cells (hNPCs) (AID 1224857); conditions: hNPCs ZIKV-induced caspase-3/7, Caspase-Glo luminescence, 6 h; series mostly up to 45.7 µM; also: nearly all actives have a fitted effect of over 65% in size
Source text: National Center for Advancing Translational Sciences [NCATS]
Johns Hopkins University School of Medicine
Increase in the Caspase-3 activity indicates an activation of apoptosis cell death pathway caused by Zika virus infection in certain types of neuronal cells including human neural progenitor cells (hNPCs), astrocytes, and astrocytoma cell line (SNB-19). This cell-based caspase-3 activity assay measures the increased caspase-3 activity in the human iPSC derived neural progenitor cells (hNPCs) after a 6-hour Zika virus infection with a luminescence readout. A decrease in the luminescence signal in this assay by small molecule treatment indicates an inhibitory effect of that small molecule on the Zika virus induced caspase-3 activity that may correlate with its effect on reduction of Zika virus caused cell death.
The medium for hNPCs consists of DMEM/F12, N2 supplement (ThermoFisher, Cat.# 17502048), NEAA (ThermoFisher, Cat. # 11140050), 2 ug/ml heparin, 2 uM cyclopamine, and B27 (ThermoFisher, Cat. # 17504044). A Caspase-Glo 3/7 assay kit (catalog number G8092; Promega, Madison, WI) was used to detect caspase-3 activity induced by Zika virus infection in human cells. The reagent mixture was reconstituted as described in the protocol from the manufacturer. Polystyrene tissue culture treated and PDL coated white plates were obtained from Greiner Bio-One (Monroe, NC). Cells were seeded in 384- or 1536-well assay plates and cultured at 37 C with 5% CO2 for 16 to 20 hours. The typical cell seeding density in the 1536-well plate assay is 350 cells/well in 3 ul medium for hNPCs in tissue culture treated plates. Compounds were added to cells and incubated for one hour before addition of ZIKV solution to cells (2 FFU/cell). After incubation at 37 C with 5% CO2 for 6 hours, the reagent mixture of Caspase-Glo 3/7 assay kit was added to each well, followed by incubation at room temperature for 30 minutes. The luminescence intensity of the assay plates was measured using a ViewLux plate reader (PerkinElmer). Data were normalized by using the cell-containing wells without ZIKV as a negative control (0% induction of caspase 3/7 activity) and wells containing ZIKV infected cells (Caspase-3 activity induced) as a positive control (100% induction of caspase 3 activity). The percentage inhibitions of the increased Caspase-3 activity by small molecule inhibitors were then calculated.

| Compound | outcome |
| --- | --- |
| CC(C)(Oc1ccc(CCNC(=O)c2ccc(Cl)cc2)cc1)C(=O)O | inactive |
| CCCCNc1c(C(=O)OCC)c(C)nc2c1cnn2CC | inactive |
| OC(CCN1CCCCC1)(c1ccccc1)C1CCCCC1 (stereo not given) | inactive |
| COCCOC(=O)C1=C(C)NC(C)=C(C(=O)OC(C)C)C1c1cccc([N+](=O)[O-])c1 (stereo not given) | inactive |
| CN(C)CC/C=C1\c2ccccc2COc2ccccc21 | inactive |
| OCCN1CCN(CC/C=C2/c3ccccc3Sc3ccc(C(F)(F)F)cc32)CC1 | inactive |
| COc1cc(C(=O)OCCCN2CCCN(CCCOC(=O)c3cc(OC)c(OC)c(OC)c3)CC2)cc(OC)c1OC | inactive |
| CC(C)NNC(=O)c1ccncc1 | inactive |
| CN1C(=O)CC[C@H]1c1cccnc1 | inactive |
| CC(C)NCC(O)c1cc(O)cc(O)c1 (stereo not given) | inactive |
| CCN1CCC[C@H]1CNC(=O)c1c(O)c(Cl)cc(Cl)c1OC | inactive |
| CN(C)[C@@H]1C(=O)C(C(N)=O)=C(O)[C@@]2(O)C(=O)C3=C(O)c4c(O)ccc(Cl)c4[C@@H](O)[C@H]3C[C@@H]12 | inactive |
| NC1=NCC2c3ccccc3Cc3ccccc3N12 (stereo not given) | inactive |
| CC[N+](C)(C)c1cccc(O)c1 | inactive |
| COC(=O)C1=C(C)NC(C)=C(C(=O)OCCN(C)Cc2ccccc2)C1c1cccc([N+](=O)[O-])c1 (stereo not given) | inactive |
| O=C(O)CCCCCCCC(=O)O | inactive |
| COC(=O)[C@@H](N)Cc1ccc(O)c(O)c1 | inactive |
| CCC(=O)c1ccc2c(c1)N(CCCN(C)C)c1ccccc1S2 | inactive |
| CC(N=C(NC#N)Nc1ccncc1)C(C)(C)C (stereo not given) | inactive |
| CCCOc1ccccc1-c1nc2n[nH]nc2c(=O)[nH]1 | inactive |

| Compound | outcome |
| --- | --- |
| O=C(CCCN1CCC(O)(c2cccc(C(F)(F)F)c2)CC1)c1ccc(F)cc1 | inactive |
| CN(C)CCCN1c2ccccc2Sc2ccccc21 | inactive |
| CCCCNc1ccc(C(=O)OCCN(C)C)cc1 | inactive |
| Cc1nc2sccn2c(=O)c1CCN1CCC(=C(c2ccc(F)cc2)c2ccc(F)cc2)CC1 | inactive |
| NC(=O)c1ncn([C@@H]2O[C@H](CO)[C@@H](O)[C@H]2O)c1O | inactive |
| Brc1c(NC2=NCCN2)ccc2nccnc12 | inactive |
| COC(=O)[C@H]1[C@H]2C[C@@H]3c4[nH]c5cc(OC)ccc5c4CCN3C[C@H]2C[C@@H](OC(=O)c2cc(OC)c(OC)c(OC)c2)[C@@H]1OC | inactive |
| CN/C(=C\[N+](=O)[O-])NCCSCc1ccc(CN(C)C)o1 | inactive |
| CC(=O)Oc1cc(C(C)C)c(OCCN(C)C)cc1C | inactive |
| C[C@]12CC[C@@H]3c4ccc(O)cc4C[C@@H](CCCCCCCCCS(=O)CCCC(F)(F)C(F)(F)F)[C@H]3[C@@H]1CC[C@@H]2O (stereo not given in full) | inactive |
| O=C(O)CN(CCN(CC(=O)O)CC(=O)O)CCN(CC(=O)O)CC(=O)O | inactive |
| CCCCNC(=O)NS(=O)(=O)c1ccc(C)cc1 | inactive |
| O=C(O)CN(CCOCCOCCN(CC(=O)O)CC(=O)O)CC(=O)O | inactive |
| CN1CCN(CC(=O)N2c3ccccc3C(=O)Nc3cccnc32)CC1 | inactive |
| Cc1ccc(/C(=C\CN2CCCC2)c2ccccn2)cc1 | inactive |
| NC(=O)N1c2ccccc2C=Cc2ccccc21 | inactive |
| CCOC(=O)C1=C(C)NC(C)=C(C(=O)OC)C1c1cccc([N+](=O)[O-])c1 (stereo not given) | inactive |
| CNCCCN1c2ccccc2CCc2ccccc21 | inactive |
| c1cc(CN2CCCCC2)cc(OCCCNc2nc3ccccc3s2)c1 | inactive |
| Nc1nc(N)c2nc(-c3ccccc3)c(N)nc2n1 | inactive |
